Compound activity: PubChem, several laboratories
Shown are actives, neighbours in structure and some others; about 2% of the full set was active somewhere.
Kir21 inh: Kir2.1 (mouse) channel inhibition. P35561. B-score at 10 µM. 0.85% of 310,000 active. HEK293-Kir2.1, FluxOR thallium flux fluorescence; active compounds read low;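 active means fluorescence ratio B-score at or below minus 3 SD of library scores, with starting-brightness B-score within 2 SD, cut at about -4.2 in these data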;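 further: channel flux triggered by added potassium and thallium sulfate stimulus; B-score of peak minus minimum fluorescence over baseline after thallium stimulus; more negative B-score means stronger Kir2.1 block with less thallium influx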
Target sequence (P35561 whole entry, looked up): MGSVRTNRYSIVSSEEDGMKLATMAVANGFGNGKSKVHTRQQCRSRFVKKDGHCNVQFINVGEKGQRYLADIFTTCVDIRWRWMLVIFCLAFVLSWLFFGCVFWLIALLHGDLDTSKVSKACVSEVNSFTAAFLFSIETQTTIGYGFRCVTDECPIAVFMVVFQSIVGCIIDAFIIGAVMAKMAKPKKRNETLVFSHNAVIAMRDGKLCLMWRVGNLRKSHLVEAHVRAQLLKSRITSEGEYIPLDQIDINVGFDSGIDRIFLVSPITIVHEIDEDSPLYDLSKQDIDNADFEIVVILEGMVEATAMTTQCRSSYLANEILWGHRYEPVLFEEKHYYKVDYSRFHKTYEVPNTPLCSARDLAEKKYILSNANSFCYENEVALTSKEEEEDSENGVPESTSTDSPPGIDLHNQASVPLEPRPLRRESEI
TAG inh: inhibitors of triacylglycerol accumulation | AID 651582 | 0.66% of 230,000 active | inhibition, % at 12.5 µM | H9c2 cells, Nile Red lipid (TAG) fluorescence; cells loaded with 200 µM oleic acid;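 active means pattern-corrected inhibition of lipid staining of at least 50% with the nuclear-stain viability signal not falling by more than 50%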;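 further: 0% = DMSO wells and 100% = triacsin C control wells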
CHT PAM: human CHT allosteric activation; Q9GZV3; CHT-expressing cells, membrane potential dye, choline EC20; active compounds read high; LV-AA mutant CHT in HEK293 cells; B-score at 10 µM; 0.49% of 310,000 active;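 active means initial fluorescence not abnormally high and integrated response B-score, plate-corrected, over 3 SD above library mean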
CHT block: inhibitors of human choline transporter CHT; CHT-expressing cells, membrane potential dye, choline response; active compounds read low; B-score at 10 µM; 0.86% of 310,000 active; AID 488975;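 active means B-score over 3 SD under the library average, and starting fluorescence ratio not unusually high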;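 further: choline stimulus applied at its EC90 after an EC20 pre-addition; B-score computed on integrated fluorescence ratio after choline addition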
CHT block conf: human CHT inhibition, confirmatory screen | 70% of 2,400 active | shares compounds with CHT block | AID 493221 | CHT-expressing cells, choline membrane potential dye; LV-to-AA substituted CHT, HEK293 cells | CHT activity remaining % of control (active compounds read low), % at 10 µM;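 active means choline transporter activity left, mean of duplicates at 10 µM, below buffer-only control mean minus 3 SD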;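 further: depolarization triggered by choline at its EC90 following an EC20 pre-addition; 0% = hemicholinium-3 full block and 100% = buffer-only control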
HEK293 MPD ctr: CHT inhibitor counter-screen hit in parental HEK293 cells; shares compounds with CHT block; AID 493222; membrane potential dye, choline response; active = decrease or increase beyond buffer ±3SD; 4% of 2,400 active; membrane potential ratio readout (active if shifted either direction beyond buffer ±3SD; no single direction) at 10 µM;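 further: parental cells lack the transporter so any hit is non-specific; ratio is peak minus trough fluorescence over baseline after EC90 choline challenge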
An asterisk follows results filed as active; i = inactive; . = not tested or not shown.

SMILES | Kir21 inh | TAG inh | CHT PAM | CHT block | CHT block conf | HEK293 MPD ctr
CN1CCC(NC(=O)NC2CCCCC2)CC1 | -1.56 | -2.2 | i | i | . | .
CCC(CC)c1nnc(NC(=O)c2c(C)nn(Cc3ccccc3Cl)c2C)s1 | 0.92 | 14.2 | i | -5.07* | i | i
CCOCCC(=O)Nc1ccc2c(c1)c(=O)n(C)n2-c1ccccc1F | . | -8.1 | . | . | . | .
CC1CCCCC1NC(=O)c1ccc(S(=O)(=O)NCC2CCCO2)cc1 (configuration not stated) | 0.34 | -4.9 | i | -11.9* | 11.1%* | i
CCOC(=O)c1c(C)[nH]c(C)c1C(=O)CSc1nc2ccccc2[nH]1 | 0.81 | . | i | i | . | .
O=C(COc1ccccc1)N1CCN(c2nnc(-c3ccccc3)c3ccccc23)CC1 | 0.23 | -13.8 | i | -5.21* | i | i
CCC(CC)Nc1ccc(C(CC(N)=O)NC(=O)c2ccccc2)cc1[N+](=O)[O-] (configuration not stated) | 2.11 | . | i | -5.07* | 41.2%* | i
COc1ccc(OC)c(S(=O)(=O)NCC(=O)NC2CCCCCC2)c1 | . | -7.3 | . | . | . | .
C#CCOCCOCCOCCNc1nc(N2CCN(C(=O)[C@H]([C@@H](C)CC)n3cc([C@@H](N)Cc4ccc(O)cc4)nn3)CC2)nc(N2CCN(C(=O)[C@H](CCCCN)n3cc([C@@H](N)CC(C)C)nn3)CC2)n1 | 0.26 | . | i | i | . | .
O=C(NNC(=S)Nc1ccc(Cl)cc1Cl)c1ccc(N2CCOCC2)c([N+](=O)[O-])c1 | 0 | . | i | -5.45* | 34.8%* | i
CC(C)OC(=O)CN1CCN(C2c3ccccc3-c3ccccc32)CC1 | -2.07 | 8.0 | i | -5.61* | 70.4%* | i
CCOc1ccc(OCc2ccc(C(=O)N3CCCC3)o2)cc1 | 0.29 | . | i | -8.07* | 42.0%* | i
CCN(CC(=O)NCc1cccs1)S(=O)(=O)c1ccc(C(C)C)cc1 | -1.26 | . | i | -5* | 59.6%* | i
CC(=O)c1c(O)cc(C(C)C)n(-c2ccccc2)c1=O | 0.51 | . | i | i | . | .
CN(C)CCCNC(=O)c1ccccn1 | -0.1 | 4.1 | i | i | . | .
OCc1ccccc1Cn1ccnc1 | . | 1.9 | . | . | . | .
O=C(Nc1ccc(Cl)cn1)C1CCCN(c2ncnc3c2nc2n3CCCCC2)C1 (configuration not stated) | 0.2 | . | i | -6* | 31.8%* | i
O=C(OCC(=O)N1CCCc2ccccc21)c1ccc(S(=O)(=O)C(F)F)cc1 | -0.71 | -9.4 | i | i | . | .
Cc1nn(-c2ccccc2)nc1-c1nnc(-c2ccc(C(F)(F)F)cc2)o1 | -0.28 | -9.0 | i | i | . | .
O=C(COC(=O)C1(c2ccc(F)cc2)CCCC1)N1CCN(C(=O)c2ccco2)CC1 | -0.23 | -3.6 | i | i | . | .
O=C(COC(=O)C1(c2ccccc2F)CCCC1)N1CCN(C(=O)c2ccco2)CC1 | -0.69 | . | i | -5.42* | 67.9%* | i
Cn1c(/C=C/N(Cc2ccccc2)c2ccccc2)c([N+](=O)[O-])c(=O)n(C)c1=O | 0.81 | . | i | -8.36* | 49.5%* | i
NC(c1ccccc1)c1ccncc1 (configuration not stated) | -2.14 | . | i | i | . | .
CCc1nnc(NC(=O)c2cc(S(=O)(=O)N(CC)CC)ccc2Cl)s1 | 1.62 | . | i | -5.85* | 52.1%* | i
COCCNC(=O)C(=O)NNC(=O)CCc1ccccc1 | 0.9 | 5.5 | i | -5.48* | i | i
SMILES | Kir21 inh | TAG inh | CHT PAM | CHT block | CHT block conf | HEK293 MPD ctr
CCCCCOC(=O)C1=C(C)NC(=O)NC1c1ccc(OC)cc1 (configuration not stated) | 1.69 | -3.1 | i | i | . | .
Cc1cc[n+](Cc2ccc([N+](=O)[O-])cc2)cc1 | -1 | -7.0 | i | i | . | .
CCOC(=O)C1CCCN(c2c(NCCC(C)C)c(=O)c2=O)C1 (configuration not stated) | -0.19 | -4.8 | i | i | . | .
CC1CCC(NC(=O)CNC(=O)Cc2cccc3ccccc23)CC1 (configuration not stated) | 0.05 | . | i | i | . | .
Cc1[nH]c(=O)[nH]c(=O)c1CSCC(=O)OCC(=O)c1ccc(Br)cc1 | 0.47 | . | i | i | . | .
N#Cc1cc2c(nc1SCc1ccncc1)CCC2 | 1.41 | . | i | i | . | .
CCOCCCn1c(=S)[nH]c2cc(C(=O)N3CCN(C4CCCCC4)CC3)ccc2c1=O | -0.01 | . | i | -5.05* | 57.1%* | i
CC[C@H](C)[C@H]1CNC(=S)N1CC1CCN(CCC(C)(C)C)CC1 | . | -5.4 | . | . | . | .
CCOc1ccc(C2NC(=O)c3sc(=S)n(-c4ccccc4)c3N2)cc1 (configuration not stated) | -1.82 | . | i | -4.94* | i | i
O=C(O)c1ccccc1NS(=O)(=O)c1cccc(-n2sc3ccccc3c2=O)c1 | 0.37 | . | i | -6.38* | 22.1%* | i
CCCCOC(=O)c1ccc(NC(=O)c2cc(Cl)c(Cl)cc2C(=O)O)cc1 | 0.31 | 1.4 | i | -5.26* | 61.1%* | i
CCn1cc(C(=O)NCCCN2CCCC(C)C2)c(=O)c2cc(S(=O)(=O)N(C)C3CCCCC3)ccc21 (configuration not stated) | -0.94 | . | i | -7.52* | 25.3%* | 2.68*
Cc1nonc1NC(=O)CSc1cn[nH]n1 | -0.8 | . | i | i | . | .
Cc1ccc2c(c1)N(CCCC(=O)NCCC1=CCCCC1)C(=O)CO2 | -1.9 | . | i | i | . | .
COc1ccccc1N(Cc1ccccc1)S(=O)(=O)c1cccc(C(=O)Nc2cc(C)ccn2)c1 | -0.09 | 3.2 | i | i | . | .
Cc1ccc(S(=O)(=O)N2CCN(CCc3ccncc3)CC2)cc1 | . | -6.8 | . | . | . | .
CC(NC(=O)COC(=O)CCC(=O)c1ccc(F)cc1)c1ccccc1 (configuration not stated) | . | 1.9 | . | . | . | .
NNC(=O)C1SCCN1S(=O)(=O)c1ccc(Cl)cc1 (configuration not stated) | 0.21 | 3.8 | i | i | . | .
CCCCCn1c(N)c(-c2nc3ccccc3s2)c2c([N+](=O)[O-])nn(C)c(=O)c21 | -0.01 | . | i | -6.33* | i | i
Cc1ccc(-n2cc(CN3CCN(Cc4nccn4C)CC3)c(-c3cccc(C)c3)n2)cc1 | -0.57 | -0.5 | i | -5.63* | 26.8%* | i
COc1ccc(C(CNC(=O)CCNS(=O)(=O)c2ccc(C)cc2)N2CCOCC2)cc1 (configuration not stated) | -2.12 | 5.4 | i | i | . | .
Cc1ccc(C)c(OC(C)C(=O)Nc2ccc(S(=O)(=O)Nc3nccs3)cc2)c1 (configuration not stated) | 1.27 | . | i | i | . | .
